Data: the supplement of paper PMC10849652
Of roughly 7,900 targets only a part is listed; those with a hit were picked by preference. About 0.6% of all pairs of compound and target were hits.

What was measured:
Experiment in all cases: log2 fold change, soluble protein after heating vs DMSO (PISA); higher = thermal stabilisation; K562 cells, 10 uM, 30 min; active = over 0.2 and 3.5 SD of the protein, either way, in both replicates (recomputed)
[1] = compound: CC1=C(C=C(C=C1)NC(=O)C2=CC(=CC=C2)C(C)(C)C#N)NC3=CC4=C(C=C3)N=CN(C4=O)C
Procedure, shortened: (§1)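 Soluble protein was defined as the supernatant after 21,000xg for 90 min. It came from K562 cells at 2×10^6 cells/mL given 10 μM compound for 30 min, heated in aliquots for 3 min across 48°C-58°C, pooled, and extracted in PBS with 0.5% NP-40 at 4°C, and was quantified by TMTpro 16plex LC-MS/MS with equalised channel sums. Thermal stability against control samples, from duplicates, is reported as log2 fold change.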

[2] = compound: CC1=C(C=C(C=C1)NC(=O)C2=CC(=CC=C2)N(C)C)NC(=O)C3=CC=C(C=C3)O
Procedure, shortened: as §1

[3] = compound: CC1=CC=C(C=C1)SC2=C3C=C(SC3=CN=C2)C(=O)N
Procedure, shortened: as §1

[4] = compound: CC1=NC(=CC=C1)C2=C(N=C(N2)C(C)(C)C)C3=CC4=NC=CN=C4C=C3
Procedure, shortened: as §1

[5] = compound: CCCCN(Cc1ccc(C(=O)NO)cc1)C(=O)Nc1ccccc1 [Nexturastat A]
Procedure, shortened: as §1

[6] = compound: CCCS(=O)(=O)Nc1ccc(F)c(C(=O)c2c[nH]c3ncc(-c4ccc(Cl)cc4)cc23)c1F [vemurafenib]
Procedure, shortened: as §1

[7] = compound: CCCS(=O)(=O)Nc1ccc(F)c(C(=O)c2c[nH]c3ncc(Cl)cc23)c1F
Procedure, shortened: as §1

[8] = compound: CCCc1cc(C)[nH]c(=O)c1CNC(=O)c1cc(-c2ccnc(N3CCN(C)CC3)c2)cc2c1cnn2C(C)C
Procedure, shortened: as §1

[9] = compound: CCN(CC)Cc1ccc2cc(COC(=O)Nc3ccc(C(=O)NO)cc3)ccc2c1 [givinostat]
Procedure, shortened: as §1

[10] = compound: CCN(CCCOc1ccc2c(Nc3cc(CC(=O)Nc4cccc(F)c4)[nH]n3)ncnc2c1)CCOP(=O)(O)O [barasertib]
Procedure, shortened: as §1

Measured: log2 fold change

NFE2 (UniProt Q16621)
inactive: [1] -0.09 | [2] 0.064 | [3] 0.017 | [4] 0.034 | [5] 0.044 | [6] -0.087 | [7] 0.043 | [8] -0.009 | [9] 0.087 | [10] -0.003

MT-ND1 (UniProt P03886)
inactive: [1] -0.002 | [2] 0.028 | [3] -0.008 | [4] -0.034 | [5] 0.021 | [6] 0.168 | [7] 0.208 | [8] 0.019 | [9] 0.057 | [10] 0.127

MT-ND4 (UniProt P03905)
inactive: [1] -0.064 | [2] 0.067 | [3] 0.015 | [4] 0.048 | [5] -0.155 | [6] 0.004 | [7] 0.016 | [8] 0.014 | [9] 0.058 | [10] 0.156

MRPS10 (UniProt P82664)
inactive: [1] 0.018 | [2] 0 | [3] 0 | [4] -0.03 | [5] 0.097 | [6] -0.002 | [7] 0.006 | [8] -0.046 | [9] 0.063 | [10] -0.051

NASP (UniProt P49321)
Chain of UniProt P49321 (P49321 whole entry, looked up): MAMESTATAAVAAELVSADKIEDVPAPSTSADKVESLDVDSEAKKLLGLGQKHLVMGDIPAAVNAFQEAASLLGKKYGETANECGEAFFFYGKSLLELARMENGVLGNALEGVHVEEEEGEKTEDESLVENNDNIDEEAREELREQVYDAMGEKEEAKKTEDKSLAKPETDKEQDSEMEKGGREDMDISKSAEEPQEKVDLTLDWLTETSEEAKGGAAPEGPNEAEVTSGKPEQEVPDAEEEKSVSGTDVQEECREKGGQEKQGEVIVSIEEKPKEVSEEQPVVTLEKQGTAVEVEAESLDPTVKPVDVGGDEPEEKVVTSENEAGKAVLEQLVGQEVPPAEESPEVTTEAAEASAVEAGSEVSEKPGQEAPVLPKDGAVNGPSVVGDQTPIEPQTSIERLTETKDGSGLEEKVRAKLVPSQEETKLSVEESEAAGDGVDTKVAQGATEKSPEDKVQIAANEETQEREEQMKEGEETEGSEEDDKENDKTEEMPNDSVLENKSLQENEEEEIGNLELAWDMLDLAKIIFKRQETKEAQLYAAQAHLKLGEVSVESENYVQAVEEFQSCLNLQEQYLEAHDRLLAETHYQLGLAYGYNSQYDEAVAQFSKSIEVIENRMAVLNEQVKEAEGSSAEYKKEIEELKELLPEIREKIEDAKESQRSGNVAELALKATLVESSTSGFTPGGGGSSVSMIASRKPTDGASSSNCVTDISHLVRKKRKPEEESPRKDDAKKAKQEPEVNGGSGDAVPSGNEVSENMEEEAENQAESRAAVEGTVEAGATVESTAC
inactive: [1] 0.012 | [2] -0.033 | [3] 0 | [4] 0.009 | [5] -0.058 | [6] 0.037 | [7] 0.038 | [8] -0.006 | [9] 0.001 | [10] 0.027

NEDD4 isoform 4 (UniProt P46934)
inactive: [1] -0.069 | [2] -0.011 | [3] -0.025 | [4] 0.047 | [5] -0.04 | [6] 0.029 | [7] 0.026 | [8] 0.026 | [9] 0.018 | [10] 0.009

NTMT1 (UniProt Q9BV86)
inactive: [1] 0.05 | [2] 0.037 | [3] -0.003 | [4] -0.034 | [5] -0.042 | [6] 0.062 | [7] 0.012 | [8] -0.073 | [9] -0.066 | [10] 0.019

NA, A0A0B4J2A0
inactive: [1] 0.016 | [2] -0.028 | [3] 0.002 | [4] -0.006 | [5] -0.043 | [6] 0.017 | [7] 0.072 | [8] -0.091 | [9] 0.029 | [10] 0.012

NUDCD2 (UniProt Q8WVJ2)
Chain of UniProt Q8WVJ2 (Q8WVJ2 whole entry, looked up): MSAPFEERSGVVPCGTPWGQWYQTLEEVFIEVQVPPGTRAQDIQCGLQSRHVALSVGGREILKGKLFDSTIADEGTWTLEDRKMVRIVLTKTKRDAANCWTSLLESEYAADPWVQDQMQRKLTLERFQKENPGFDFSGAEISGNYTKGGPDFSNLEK
inactive: [1] -0.018 | [2] -0.109 | [3] 0.117 | [4] 0.019 | [5] 0.082 | [6] -0.014 | [7] 0.008 | [8] -0.039 | [9] 0.047 | [10] 0.104

PAFAH1B3 (UniProt Q15102)
inactive: [1] 0 | [2] -0.096 | [3] 0.098 | [4] 0.03 | [5] 0.019 | [6] -0.014 | [7] -0.012 | [8] 0.005 | [9] -0.022 | [10] 0.035

MON2 isoform 5 (UniProt Q7Z3U7)
inactive: [1] -0.002 | [2] -0.009 | [3] -0.036 | [4] 0.018 | [5] 0 | [6] 0.017 | [7] 0.085 | [8] 0.046 | [9] 0.029 | [10] 0.039

MITD1 (UniProt Q8WV92)
Chain of UniProt Q8WV92 (Q8WV92 whole entry, looked up): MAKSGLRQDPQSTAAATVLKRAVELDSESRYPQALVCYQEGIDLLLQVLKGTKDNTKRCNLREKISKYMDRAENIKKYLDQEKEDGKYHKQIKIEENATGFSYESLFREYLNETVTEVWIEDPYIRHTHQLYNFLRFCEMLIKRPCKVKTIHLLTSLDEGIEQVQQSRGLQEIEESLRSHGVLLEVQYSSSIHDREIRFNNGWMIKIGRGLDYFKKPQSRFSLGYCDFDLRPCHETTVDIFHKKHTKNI
inactive: [1] -0.124 | [2] 0.072 | [3] -0.043 | [4] -0.043 | [5] -0.026 | [6] 0.069 | [7] 0 | [8] -0.093 | [9] -0.047 | [10] 0.042

NR2C2AP isoform 2 (UniProt Q86WQ0)
Chain of UniProt Q86WQ0 (Q86WQ0 whole entry, looked up): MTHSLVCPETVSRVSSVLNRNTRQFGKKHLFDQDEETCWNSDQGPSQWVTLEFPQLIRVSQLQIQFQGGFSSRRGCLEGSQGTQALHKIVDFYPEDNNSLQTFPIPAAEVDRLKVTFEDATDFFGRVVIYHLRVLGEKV
inactive: [1] -0.053 | [2] -0.068 | [3] -0.007 | [4] 0.082 | [5] -0.101 | [6] -0.026 | [7] 0.066 | [8] -0.085 | [9] -0.035 | [10] -0.002

MPHOSPH8 isoform 2 (UniProt Q99549)
inactive: [1] -0.159 | [2] 0.179 | [3] -0.159 | [4] -0.022 | [5] -0.013 | [6] -0.02 | [7] -0.1 | [8] -0.002

NEK3 (UniProt P51956)
inactive: [1] 0.058 | [2] -0.055 | [3] 0.052 | [4] -0.108 | [5] -0.033 | [6] 0.089 | [7] -0.123 | [8] -0.063 | [9] -0.013

MRPL50 (UniProt Q8N5N7)
inactive: [1] -0.09 | [2] -0.04 | [3] 0.175 | [4] -0.031 | [5] 0.208 | [6] 0.034 | [7] 0.244 | [8] -0.058 | [9] 0.05 | [10] -0.057

OXA1L (UniProt Q15070)
inactive: [1] -0.013 | [2] 0.01 | [3] 0.02 | [4] 0.01 | [5] -0.021 | [6] 0.022 | [7] -0.013 | [8] -0.049 | [9] 0.003 | [10] -0.012

NSUN2 (UniProt Q08J23)
Chain of UniProt Q08J23 (Q08J23 whole entry, looked up): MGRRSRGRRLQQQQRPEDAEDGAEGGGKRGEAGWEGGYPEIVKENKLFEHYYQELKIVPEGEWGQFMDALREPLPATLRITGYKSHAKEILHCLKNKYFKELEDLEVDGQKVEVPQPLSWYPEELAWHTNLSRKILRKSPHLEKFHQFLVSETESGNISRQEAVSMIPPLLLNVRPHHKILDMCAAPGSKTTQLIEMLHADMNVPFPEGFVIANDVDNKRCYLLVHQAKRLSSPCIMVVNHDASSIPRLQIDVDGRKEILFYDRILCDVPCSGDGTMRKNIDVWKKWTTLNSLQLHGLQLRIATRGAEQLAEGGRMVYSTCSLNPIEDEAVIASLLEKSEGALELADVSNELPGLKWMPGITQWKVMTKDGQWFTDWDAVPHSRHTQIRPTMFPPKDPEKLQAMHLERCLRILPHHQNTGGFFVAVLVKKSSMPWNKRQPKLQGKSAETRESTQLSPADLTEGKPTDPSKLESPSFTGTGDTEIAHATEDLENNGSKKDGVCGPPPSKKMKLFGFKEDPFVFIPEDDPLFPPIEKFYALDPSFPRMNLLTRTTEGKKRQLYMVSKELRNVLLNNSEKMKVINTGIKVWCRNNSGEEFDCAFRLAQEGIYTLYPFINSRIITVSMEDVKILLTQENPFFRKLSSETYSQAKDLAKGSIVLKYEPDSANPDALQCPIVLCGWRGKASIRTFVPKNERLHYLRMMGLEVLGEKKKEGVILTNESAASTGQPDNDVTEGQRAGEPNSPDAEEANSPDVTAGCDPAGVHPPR
inactive: [1] -0.042 | [2] 0.013 | [3] -0.021 | [4] -0.009 | [5] 0.037 | [6] 0.016 | [7] 0.061 | [8] 0.019 | [9] -0.204 | [10] 0.037

NMNAT1 (UniProt Q9HAN9)
inactive: [1] -0.079 | [2] 0.006 | [3] -0.09 | [4] -0.196 | [5] 0.132 | [6] -0.162 | [7] -0.139 | [8] 0.178 | [9] 0.042 | [10] -0.064

NSMCE2 (UniProt Q96MF7)
Chain of UniProt Q96MF7 (Q96MF7 whole entry, looked up): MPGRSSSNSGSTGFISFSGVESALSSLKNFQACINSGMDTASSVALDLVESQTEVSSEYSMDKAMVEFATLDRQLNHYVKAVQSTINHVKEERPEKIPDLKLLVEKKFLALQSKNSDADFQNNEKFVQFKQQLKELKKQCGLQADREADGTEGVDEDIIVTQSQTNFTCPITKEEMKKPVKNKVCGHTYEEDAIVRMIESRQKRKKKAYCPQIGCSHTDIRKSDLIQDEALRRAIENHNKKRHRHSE
inactive: [1] 0.019 | [2] -0.052 | [3] 0.006 | [4] 0.056 | [5] 0.064 | [6] -0.007 | [7] 0.021 | [8] 0.018 | [9] -0.076 | [10] 0.078

NUMBL (UniProt Q9Y6R0)
Chain of UniProt Q9Y6R0 (Q9Y6R0 whole entry, looked up): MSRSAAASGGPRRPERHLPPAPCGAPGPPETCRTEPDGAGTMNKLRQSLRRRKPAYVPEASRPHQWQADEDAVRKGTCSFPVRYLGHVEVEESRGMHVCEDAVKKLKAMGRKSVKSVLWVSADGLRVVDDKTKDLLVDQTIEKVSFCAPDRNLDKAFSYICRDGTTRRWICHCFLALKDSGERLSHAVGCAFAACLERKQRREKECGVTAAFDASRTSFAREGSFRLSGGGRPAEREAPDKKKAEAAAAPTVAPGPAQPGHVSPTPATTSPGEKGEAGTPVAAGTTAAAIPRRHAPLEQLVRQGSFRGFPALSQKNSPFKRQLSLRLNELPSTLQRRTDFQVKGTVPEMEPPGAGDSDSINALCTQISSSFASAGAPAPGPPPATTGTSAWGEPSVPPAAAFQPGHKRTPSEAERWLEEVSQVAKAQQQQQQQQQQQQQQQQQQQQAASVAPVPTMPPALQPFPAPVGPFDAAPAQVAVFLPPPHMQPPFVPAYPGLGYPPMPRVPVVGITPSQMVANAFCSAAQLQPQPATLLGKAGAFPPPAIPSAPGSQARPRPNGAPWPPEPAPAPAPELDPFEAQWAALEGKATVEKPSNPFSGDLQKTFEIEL
inactive: [1] 0.011 | [2] -0.045 | [3] -0.018 | [4] -0.081 | [5] 0.121 | [6] -0.144 | [7] -0.005 | [8] 0.249 | [9] 0 | [10] 0.069

P4HA2 (UniProt O15460)
inactive: [1] -0.038 | [2] -0.014 | [3] 0.033 | [4] -0.102 | [5] 0.402 | [6] -0.093 | [7] -0.038 | [8] 0.043 | [9] 0.058 | [10] 0.101

NPEPPS (UniProt P55786)
inactive: [1] 0.079 | [2] -0.012 | [3] -0.004 | [4] 0.018 | [5] -0.017 | [6] -0.022 | [7] 0.003 | [8] 0.009 | [9] -0.02 | [10] 0.008

NUP205 (UniProt Q92621)
inactive: [1] 0.009 | [2] 0.018 | [3] 0.002 | [4] 0.075 | [5] 0.151 | [6] 0.059 | [7] 0.084 | [8] -0.016 | [9] 0.076 | [10] 0.044

MYH11 isoform 2 (UniProt P35749)
Chain of UniProt P35749 (P35749 whole entry, looked up): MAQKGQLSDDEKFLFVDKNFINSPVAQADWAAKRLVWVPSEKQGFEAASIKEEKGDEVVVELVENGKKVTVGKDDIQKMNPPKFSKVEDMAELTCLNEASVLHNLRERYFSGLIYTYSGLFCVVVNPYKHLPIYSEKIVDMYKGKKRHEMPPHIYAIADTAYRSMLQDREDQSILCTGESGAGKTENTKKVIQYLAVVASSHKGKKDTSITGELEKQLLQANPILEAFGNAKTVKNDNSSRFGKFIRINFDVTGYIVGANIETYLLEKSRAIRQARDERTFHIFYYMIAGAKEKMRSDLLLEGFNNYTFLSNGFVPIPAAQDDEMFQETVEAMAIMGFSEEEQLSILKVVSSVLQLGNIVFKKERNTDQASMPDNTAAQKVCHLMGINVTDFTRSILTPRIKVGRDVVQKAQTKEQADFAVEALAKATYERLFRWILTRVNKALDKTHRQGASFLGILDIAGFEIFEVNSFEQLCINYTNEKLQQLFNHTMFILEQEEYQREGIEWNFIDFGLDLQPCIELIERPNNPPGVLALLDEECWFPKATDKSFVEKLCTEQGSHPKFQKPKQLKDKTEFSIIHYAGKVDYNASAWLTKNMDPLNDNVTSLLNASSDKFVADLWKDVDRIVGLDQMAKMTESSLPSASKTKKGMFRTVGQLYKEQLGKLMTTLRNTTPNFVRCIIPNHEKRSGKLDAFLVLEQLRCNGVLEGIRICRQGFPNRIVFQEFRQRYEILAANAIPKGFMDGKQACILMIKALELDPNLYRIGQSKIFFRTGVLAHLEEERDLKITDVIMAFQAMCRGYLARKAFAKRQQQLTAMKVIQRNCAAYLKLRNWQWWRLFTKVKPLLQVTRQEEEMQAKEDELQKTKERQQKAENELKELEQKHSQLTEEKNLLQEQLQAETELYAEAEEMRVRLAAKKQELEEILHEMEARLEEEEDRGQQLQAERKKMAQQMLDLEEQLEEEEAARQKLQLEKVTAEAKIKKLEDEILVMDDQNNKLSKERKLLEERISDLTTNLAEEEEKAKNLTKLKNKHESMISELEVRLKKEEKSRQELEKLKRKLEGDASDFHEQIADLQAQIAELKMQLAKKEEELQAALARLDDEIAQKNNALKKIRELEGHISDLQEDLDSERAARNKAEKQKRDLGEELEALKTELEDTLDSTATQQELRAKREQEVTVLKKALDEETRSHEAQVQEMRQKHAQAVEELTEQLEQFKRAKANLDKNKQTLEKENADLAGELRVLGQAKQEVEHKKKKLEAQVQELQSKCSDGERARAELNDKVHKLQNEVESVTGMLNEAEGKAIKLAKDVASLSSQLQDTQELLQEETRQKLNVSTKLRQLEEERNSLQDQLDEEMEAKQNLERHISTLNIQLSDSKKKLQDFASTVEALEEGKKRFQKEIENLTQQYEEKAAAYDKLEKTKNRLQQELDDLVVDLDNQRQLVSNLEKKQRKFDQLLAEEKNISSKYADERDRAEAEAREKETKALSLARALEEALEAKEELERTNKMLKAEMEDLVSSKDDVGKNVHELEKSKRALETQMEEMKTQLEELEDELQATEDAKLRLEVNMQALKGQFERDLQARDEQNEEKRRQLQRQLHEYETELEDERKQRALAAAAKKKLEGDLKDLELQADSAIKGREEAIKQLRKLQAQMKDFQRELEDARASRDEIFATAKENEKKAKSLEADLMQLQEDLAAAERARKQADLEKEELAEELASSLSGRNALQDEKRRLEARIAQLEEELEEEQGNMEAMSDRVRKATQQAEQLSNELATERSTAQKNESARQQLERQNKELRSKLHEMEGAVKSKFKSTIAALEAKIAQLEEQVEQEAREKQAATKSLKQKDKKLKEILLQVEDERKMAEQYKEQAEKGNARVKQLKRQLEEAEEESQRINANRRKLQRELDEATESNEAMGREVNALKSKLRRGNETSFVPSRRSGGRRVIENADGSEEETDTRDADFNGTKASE
inactive: [1] 0.009 | [2] 0.057 | [3] -0.003 | [4] 0.004 | [5] -0.014 | [6] 0.051 | [7] -0.006 | [8] -0.253 | [9] 0.032 | [10] 0.057

PACRGL (UniProt Q8N7B6)
inactive: [1] 0.01

NDUFS4 (UniProt O43181)
inactive: [1] 0.03 | [2] 0.024 | [3] -0.069 | [4] -0.033 | [5] 0.032 | [6] -0.061 | [7] -0.06 | [8] -0.033 | [9] -0.083 | [10] -0.062

MTHFD1 (UniProt P11586)
inactive: [1] 0.052 | [2] -0.026 | [3] 0.003 | [4] 0.042 | [5] -0.046 | [6] 0.06 | [7] 0.046 | [8] -0.013 | [9] 0.048 | [10] 0.038

NEU1 (UniProt Q99519)
inactive: [1] 0.031 | [2] -0.048 | [3] 0.029 | [4] 0.118 | [5] 0.068 | [6] -0.002 | [7] -0.008 | [8] 0.057 | [9] 0.036 | [10] 0.059

NDUFB10 (UniProt O96000)
inactive: [1] -0.093 | [2] -0.008 | [3] 0.001 | [4] 0.05 | [5] -0.002 | [6] -0.019 | [7] 0 | [8] -0.126 | [9] -0.023 | [10] 0.02

MYH10 isoform 3 (UniProt P35580)
inactive: [1] 0.009 | [2] -0.033 | [3] 0.019 | [4] 0.07 | [5] -0.05 | [6] 0.028 | [7] 0.05 | [8] 0 | [9] -0.003 | [10] 0.038
